# In ChEMBL document CHEMBL4513216, “Probing the Open Global Health Chemical Diversity Library for Multistage-Active Starting Points for Next-Generation Antimalarials” (ACS Infect Dis, 2020):
# Out of some 69,000 compounds screened, about 8,600 (12%) showed an effect of 50% or more. The sample as a whole holds a higher share of strong results than the screen did.
# System: Plasmodium berghei
# Assay: Screen against P. berghei liver stage (PbLuc), transformed with Luciferase, at 10uM
# Format: functional, HepG2
# Settings: tested at 10 uM
row,SMILES,INHIBITION
1,COc1ccccc1C(C)CNC(=O)c1c(C)nn(C)c1OC (stereo unspecified),0.705%
2,CCCn1cc2nc(N3CCCC3)[nH]cc-2c1=O,44.9%
3,CC(NC(=O)N1CCC(n2cncn2)CC1)c1ccc(F)cc1 (stereo unspecified),17.4%
4,COCc1cccc(S(=O)(=O)NCc2cnn(C)c2C)c1,-25.8%
5,Cc1cc(CN(C)Cc2cc3c(cc2OC(F)F)OCO3)on1,-19.9%
6,CCn1cc2c(n1)CN(S(=O)(=O)c1cccnc1)CC2COC (stereo unspecified),8.85%
7,Cc1cccc(NC(=O)C2CSCN2C(=O)c2cnccn2)c1C (stereo unspecified),33.35%
8,O=C1CC(C2CCCCC2)c2c(n(C3CCCC3)[nH]c2=O)N1 (stereo unspecified),43.4%
9,CCN(Cc1nc2c(cnn2C)c(=O)[nH]1)c1ccccc1,46.2%
10,O=C1CCNC(=O)N1CC(=O)N1CCC1c1ccc(F)cc1 (stereo unspecified),-14.5%
11,Cc1ccc(O)c(C(=O)N2CCOCC2c2c(C)nn(C)c2C)c1 (stereo unspecified),-57.4%
12,CN(Cc1nccn1C)C1CCN(CCc2ccccn2)CC1,-3.2%
13,COCCN(Cc1ccoc1)C(=O)c1ccccn1,11.8%
14,CCn1cnnc1C1CCN(C(=O)COc2ccccc2OC)CC1,-41.6%
15,CCC(O)(CNCc1ncc[nH]1)c1ccc(Br)cc1 (stereo unspecified),15.5%
16,CC(C)N1CCCn2c(nc(CNC(=O)c3nccn3C)cc2=O)C1,71.6%
17,COc1cccc2c1OCC(C(=O)N(C)CCCc1cnn(C)c1)C2 (stereo unspecified),40.9%
18,Cc1ccc2oc(C(=O)N3CCCC(n4ccnc4C)C3)cc2n1 (stereo unspecified),20.33%
19,O=C(CS(=O)(=O)Cc1cc(Cl)c2c(c1)OCO2)N1CCCC1,21%
20,CCCn1c(C)c(CC(=O)NCC(N)=O)c2c1CC(C)(C)CC2=O,-13.3%
21,Cc1noc(C)c1CN1CCCC2(C1)CN(Cc1nccn1C)CCO2 (stereo unspecified),10%
22,Cc1occc1-c1nc(NC2CCCC2)ncc1-c1ccccn1,62.9%

row,SMILES,INHIBITION
1,Cc1nn(C)c(C)c1C1CCCN1Cc1nnc(C2CC2)n1C (stereo unspecified),50.5%
2,CN(Cc1cccs1)S(=O)(=O)c1ccc(C(F)(F)F)nc1,35.1%
3,CC(C)N1CC[C@@H]2[C@H](COCC3CC3)CN(C)C(=O)[C@@H]2CC1,10.5%
4,CN1CC2(CCCN(c3cnccn3)C2)OC1=O (stereo unspecified),61%
5,CNC(=O)[C@@H]1C[C@@H](n2cc(-c3ccc(Cl)cc3)nn2)CN1,43.9%
6,Cc1[nH]ncc1C(=O)N1CCCC(c2cc(C(F)(F)F)[nH]n2)C1 (stereo unspecified),24%
7,COC(=O)CCn1ccc(=O)c2ccc(OC)cc21,-7.53%
8,CCc1nc(C2CCCN2Cc2ncc(C)c(OC)c2C)no1 (stereo unspecified),11.4%
9,NC(CNS(=O)(=O)Cc1cccc2cccnc12)c1ccccc1 (stereo unspecified),29%
10,Cc1cccc(CN2CCc3nnc(Cn4cccc4)n3CC2)n1,23.5%
11,CC(C)N(CCS(C)(=O)=O)Cc1csc(-c2ccccc2F)n1,33.2%
12,CN1Cc2ccccc2CC2(CCN(C(=O)[C@H]3CCCO3)CC2)C1=O,59.3%
13,CCOc1c(Cl)cc(/C=C/c2ncc(C(=O)O)s2)cc1OC,7.27%
14,COCC(=O)N1CCC(c2csc(NC(C)=O)n2)CC1,17.1%
15,CN(C)C(=O)CN1CCC2(COCc3cnc(-c4ccccc4)nc32)C1 (stereo unspecified),91%
16,CCCN1CCCC2(CCN(Cc3noc(C4CCCC4)n3)C2)C1=O (stereo unspecified),-15.8%
17,NCC1CCC(C(NC(=O)CC2CCCCC2)c2ccccn2)CC1 (stereo unspecified),38.2%
18,Cc1cc(N[C@H]2CCCN(Cc3ccccc3)C2)n2nc(C)cc2n1,63.7%
19,COCCNC(=O)CCc1c(C)nn(-c2nc(C)c(C)c(=O)[nH]2)c1C,-8.69%
20,Cc1cc(C)n(C2CCCN(C(=O)c3cccc4c3OCO4)C2)n1 (stereo unspecified),23.7%
21,CC(=O)N1CCCC(c2nnc3n2CCN(C(=O)C2CCCCC2)C3)C1 (stereo unspecified),33.39%
22,O=C(O)[C@@H]1CN(C(=O)CSCC2CC2)C[C@H]1c1ccncc1,-8.7%

row,SMILES,INHIBITION
1,COc1ccccc1C1(CNC(=O)NCc2noc(C)n2)CC1,4.66%
2,CC(C)N1CCC(N2CCN(C3CCCCC3)CC2CCO)CC1 (stereo unspecified),22%
3,Cc1cc(C)cc(CN2CCN(Cc3cccc(CCN)c3)CC2=O)c1,67.7%
4,COC[C@@]12CCO[C@@H]1CCN(Cc1sccc1C)C2,34%
5,COc1ccc(CNC(C)c2cnc3cc(C)nn3c2C)cc1 (stereo unspecified),28.4%
6,O=C(c1ccncc1)N1CC[C@@H]2[C@@H](CC1)OCCN2c1cccnc1,12.1%
7,O=C(CCn1ccnc1)N1C[C@@H](O)[C@H](Oc2cccc(F)c2)C1,-31%
8,c1cncc(NCCNC2CCCNC2)c1 (stereo unspecified),4.95%
9,Cc1cccc(NC(=O)c2sccc2C)n1,-52.1%
10,Cc1ccsc1[C@@H]1CCN(C(=O)c2ccc(-c3cc[nH]n3)cc2)C[C@H]1O,16.1%
11,CC(O)CN1CCN(C(=O)c2ccc(Br)o2)CC1 (stereo unspecified),16.2%
12,CCC(NC(=O)c1cnc(-c2cccnc2)nc1)c1ccnn1C (stereo unspecified),-31.4%
13,CCC1=N[C@@]2(CC[C@@H]3CN(CC4CC4)C[C@@H]32)C(=O)N1CC,7.31%
14,CSc1ncc(C(=O)N2CCC(O)(CN3CCOCC3)C(C)(C)C2)cn1 (stereo unspecified),40.6%
15,C=C(C)COc1cccc(C(=O)N2CCC3(CC2)CN(C)CCN3C)c1,46.1%
16,O=C(c1cccs1)N1C[C@H]2CCC[C@@]2(COCC2CCOCC2)C1,77.7%
17,CCCC(=O)N1CCC(c2cc3cccnc3c(O)n2)CC1,1.62%
18,Cc1occc1CNC(=O)C1(C)CCCN(C(=O)c2ccccc2)C1 (stereo unspecified),58.3%
19,COCCC1COC2(CCN(C(=O)c3ccncc3)CC2)C1 (stereo unspecified),74.2%
20,CC(C)(C)c1coc([C@@H]2COCCN2Cc2ncc[nH]2)n1,20.9%
21,Cc1nc(Nc2ncccn2)cc(C2CCCN2CC(C)C)n1 (stereo unspecified),56.3%
22,CN1CC2(CCN(C(=O)c3ccc4c(=O)n(C)cnc4c3)C2)OC1=O (stereo unspecified),88.2%

row,SMILES,INHIBITION
1,CN1[C@H](CN2CCCC2)C[C@@H]2CN(C(=O)c3cccn3C)CC[C@@H]21,14.1%
2,COCC1CCCN(c2cncc(OCc3ccccc3)n2)C1 (stereo unspecified),26.5%
3,CCC(CC)C(=O)NCc1cnn(CC)c1,20.1%
4,CCOCCOC(C)C(=O)NCc1cn2cc(Br)ccc2n1 (stereo unspecified),-27.6%
5,C=C(C)CN1CCC(NC(=O)c2scnc2C)CC1,-6.44%
6,CCC(CO)N(Cc1ccncc1)Cc1c[nH]nc1-c1ccc(F)cc1 (stereo unspecified),57.6%
7,CC(C)N(C)C(=O)C1=NOC2(CCN(C(=O)c3ccc(Cl)cc3)C2)C1 (stereo unspecified),-6.53%
8,Cc1ccc(-c2noc(CN3CCC(N4CCNC4=O)CC3)n2)cc1,86.8%
9,O=C(O)C1(n2ccc(-c3ccco3)n2)CCN(Cc2cccnc2)CC1,1.48%
10,Cc1nn(C)c(N2CCOCC2)c1CNC(c1ccccc1)C1CC1 (stereo unspecified),14.6%
11,Cc1ccc(C(NCC(=O)N2CCNC(=O)C2)C(F)(F)F)cc1 (stereo unspecified),18.3%
12,CNS(=O)(=O)c1ccc(CNC(=O)C2CCCO2)cc1 (stereo unspecified),54.3%
13,CN(C)C1CCN(C(=O)c2ccnn2-c2ccc3ccccn23)CC1,4.98%
14,CCN(C)CC1CCN(C(=O)Nc2ccc(C)cc2)C1 (stereo unspecified),-45.4%
15,CN(C)CCNC(=O)c1ccc(S(=O)(=O)N[C@@H]2CCNC2)cc1,87.9%
16,CCc1nnc(CN2CCCCC2Cn2nc(C)nc2C)o1 (stereo unspecified),22.3%
17,Cc1nn(C)cc1CN(C)C(=O)c1cccnc1,-13.6%
18,O=C(c1ncn2c1CNS(=O)(=O)c1ccccc1-2)N1CCCCCC1,68.4%
19,CC1CCC(NC(=O)CNC2(c3ccc(Br)cc3)CCOCC2)CC1 (stereo unspecified),12.8%
20,CCCc1nn(Cc2ccc(Br)s2)c(=O)o1,40.5%
21,CCOCCN1CCN(CCC(=O)N2CCCCC2)CC1,64.1%
22,O=C1[C@H]2CN(c3ncc(F)cn3)C[C@H]2CN1CC1CC1,42.6%

row,SMILES,INHIBITION
1,COc1ccc(C[C@H]2CN(C3CCOCC3)CC[C@H]2OCC2CC2)cc1,-24.5%
2,CC(=O)NCc1cc2n(n1)CCN(Cc1cccc(CCN)c1)C2,-7.53%
3,Cc1noc(C)c1-c1ccc(C2CCCN2C(=O)Cn2ccnc2)nc1 (stereo unspecified),53.2%
4,CCN1CCCN(S(=O)(=O)c2cc3ccccc3o2)CC1,46.6%
5,CN(C)C(=O)COC[C@]12COC[C@H]1CN(CC1CCC1)C2,-11.1%
6,CCN(Cc1ccc2c(c1)OCCO2)C(=O)NCc1nncn1CC,11.4%
7,CC(C)Nc1nc(O)cc(C2CC(=O)N(C3CCCCC3)C2)n1 (stereo unspecified),-23.245%
8,Cc1nc(C)n(CC2CN(Cc3cccc(OC(C)C)c3)CCO2)n1 (stereo unspecified),45.7%
9,CN(C)CCO[C@H]1CN(C(=O)c2ccc3c(c2)OCO3)[C@@H]2COC[C@H]12,-20.8%
10,COc1ccc(-c2cc(C3CCN(C(C)=O)CC3)ccn2)cc1,-24.1%
11,Cc1cn2c(n1)CCC(NC(=O)c1cc(C3CC3)[nH]n1)C2 (stereo unspecified),-1.14%
12,CCc1nc(C)ncc1C(=O)N1CC(=O)N(C)c2ccccc21,28.7%
13,CNc1ncccc1C(=O)N1CCCC2(C1)C(=O)N(C)c1ccccc12 (stereo unspecified),-4.35%
14,Cc1nn(C)c(C)c1C1COCCN1C(=O)NC1CC1 (stereo unspecified),17.5%
15,O=C(N1CCOCC1)N1CCc2ncnc(NC3CC3)c2CC1,26.8%
16,COc1ccc(CN2CCc3sccc3C2C)cc1CN1CCOCC1 (stereo unspecified),52.7%
17,COCC1CN(Cc2csc(C)n2)Cc2nccn2C1 (stereo unspecified),4.61%
18,Cc1cnc(NC(=O)C(C)n2ccc(C(F)(F)F)n2)s1 (stereo unspecified),49.1%
